How the values were obtained:
Assay in all cases: PBM binding z-score (relative to random genomic background probes); higher = stronger binding; sequences stand for … in GC…GCGATTGACAGCGTAGAATGAAGG
[1] = test system: FXR:RXRa (NR concentration 270 nM, RXRa partner concentration 90 nM)
Procedure, shortened: (§1)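 Binding z-scores were set against random background probes. The data came from custom Agilent 4×180K protein-binding microarrays carrying double-stranded probes with 34-nt variable regions, incubated 1 h with ligand-free nuclear receptor dimers. Partner-specific antibodies detected binding, and scanned fluorescence was regression-normalized.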

[2] = test system: LXRa:RXRa (NR concentration 270 nM, RXRa partner concentration 90 nM)
Procedure, shortened: as §1

[3] = test system: LXRa homodimer (NR concentration 270 nM)
Procedure, shortened: as §1

[4] = test system: LXRb:RXRa (NR concentration 270 nM, RXRa partner concentration 90 nM)
Procedure, shortened: as §1

[5] = test system: LXRb homodimer (NR concentration 270 nM)
Procedure, shortened: as §1

[6] = test system: PPARa:RXRa (NR concentration 270 nM, RXRa partner concentration 90 nM)
Procedure, shortened: as §1

[7] = test system: PPARg:RXRa (NR concentration 180 nM, RXRa partner concentration 90 nM)
Procedure, shortened: as §1

[8] = test system: PPARg:RXRa 270nM:90nM, anti-RXR (NR concentration 270 nM, RXRa partner concentration 90 nM)
Procedure, shortened: as §1

[9] = test system: PPARg:RXRa 30nM:10nM, anti-RXR (NR concentration 30 nM, RXRa partner concentration 10 nM)
Procedure, shortened: as §1

[10] = test system: PPARg:RXRa 90nM:30nM, anti-RXR (NR concentration 90 nM, RXRa partner concentration 30 nM)
Procedure, shortened: as §1

[11] = test system: PPARg:RXRa DBDmut IVT, anti-RXR (DBD mutation: RXRa K156A/R161A, NR concentration 270 nM, RXRa partner concentration 90 nM)
Procedure, shortened: as §1

[12] = test system: PPARg:RXRa IVT, anti-PPARg (NR concentration 270 nM, RXRa partner concentration 90 nM)
Procedure, shortened: as §1

[13] = test system: PPARg DBDmut:RXRa IVT, anti-PPARg (DBD mutation: PPARg1 K132A/R137A, NR concentration 270 nM, RXRa partner concentration 90 nM)
Procedure, shortened: as §1

[14] = test system: PPARg DBDmut IVT, anti-PPARg (DBD mutation: PPARg1 K132A/R137A, NR concentration 270 nM)
Procedure, shortened: as §1

[15] = test system: PPARg homodimer (NR concentration 180 nM)
Procedure, shortened: as §1

[16] = test system: PXR:RXRa (NR concentration 270 nM, RXRa partner concentration 90 nM)
Procedure, shortened: as §1

[17] = test system: PXR homodimer (NR concentration 270 nM)
Procedure, shortened: as §1

[18] = test system: RARa:RXR (NR concentration 270 nM, RXRa partner concentration 90 nM)
Procedure, shortened: as §1

[19] = test system: RARa homodimer (NR concentration 270 nM)
Procedure, shortened: as §1

[20] = test system: RARb:RXRa (NR concentration 270 nM, RXRa partner concentration 90 nM)
Procedure, shortened: as §1

Sequence | PBM binding z-score [1] | PBM binding z-score [2] | PBM binding z-score [3] | PBM binding z-score [4] | PBM binding z-score [5] | PBM binding z-score [6] | PBM binding z-score [7] | PBM binding z-score [8] | PBM binding z-score [9] | PBM binding z-score [10] | PBM binding z-score [11] | PBM binding z-score [12] | PBM binding z-score [13] | PBM binding z-score [14] | PBM binding z-score [15] | PBM binding z-score [16] | PBM binding z-score [17] | PBM binding z-score [18] | PBM binding z-score [19] | PBM binding z-score [20]
CCTACTGGGCCAAAAAGCTCATTGATGCCGATAA | -0.506 | -0.69 | -0.717 | -0.724 | -1.22 | -0.251 | 0.473 | 1.24 | -0.429 | 0.564 | 3.38 | 2.11 | -0.849 | -0.936 | -0.703 | -0.847 | -0.417 | -1.01 | -0.487 | -0.356
CAAACTAGGTCACCGGAAGGTAAAAGTCCGCATG | 4.56 | 3.72 | 0.573 | 2.66 | 0.507 | 5.39 | 9.08 | 7.23 | 5.39 | 7.11 | 8.41 | 8.97 | 5.23 | 6.11 | 4.02 | 2.47 | 0.103 | 3.44 | 0.872 | 4.32
CCGATTGGGGCAGAAAGGTTACCATACCATCCGG | 0.261 | 0.61 | -0.352 | 1.09 | -0.598 | 2.22 | 2.06 | 3.83 | 2.17 | 3.56 | 0.436 | 1.14 | -1.01 | -0.679 | 0.221 | 1.24 | -0.318 | 1.66 | -0.348 | 1.88
ATCCAAAGGTCGAAGGTGAGTATACCCACCCGAA | 5.05 | 4.12 | 0.34 | 3.2 | 0.577 | 4.95 | 5.19 | 5.37 | 2.53 | 4.33 | 0.6 | 2.51 | 0.413 | 0.999 | 2.58 | 3.26 | 0.0246 | 4.54 | 0.353 | 3.97
ACTAGCAGGCCAAGGGTCACTCAGGATTAGTCCG | 2.7 | 2.61 | 0.0255 | 2.69 | -0.237 | 4.39 | 7.87 | 7.62 | 6.72 | 8.16 | 1.05 | 3.72 | -0.273 | -0.162 | 4.08 | 3.21 | -0.196 | 4.33 | 0.739 | 3.59
TAGCCTAGGTCATGCGGGCAAGTATAGTGTCGGC | 4.44 | 3.3 | 0.517 | 1.94 | -0.137 | 3.73 | 2.32 | 2.59 | 0.322 | 1.54 | 1.66 | 3.02 | 0.235 | -0.248 | 1.39 | 1.45 | -0.333 | 2.21 | 0.228 | 3.83

Reference: the supplement of paper PMC6555819
